A short description of this assay: survival rescue of mitochondrial mutant cells in low glucose, primary screen, MELAS cybrids, Rieske KO mouse fibroblasts, CellTiter-Glo (AID 1508586).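 Further: test concentration not given here; z relative to plate mean and SD of compound and empty wells.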 The settings on record: Rieske KO mouse fibroblast survival, CellTiter-Glo 72 h. On the technique in general: Cellular ATP, detected with luciferase, serves as a proxy for viable cell number.
Consider `CC(C)Cn1nc(C(=O)N2CCOCC2)c2c1CCC(NCc1ccc(F)cc1)C2` (stereo not given), for which the z-score was -0.12.

For `Cc1csc(-c2cc(C(=O)N(C)C3CCN(C)CC3)cc(S(=O)(=O)N3CCOCC3)c2)c1`, the z-score is -0.32.

For `COc1cc(CN2CCc3c(cc(-c4cccc(F)c4)c(=O)n3CCn3ccc(C)n3)C2)ccc1O`, the z-score was 0.944.

Take `CCCCNC(=O)[C@@H]1C[C@H](CN2CCOCC2)CN(CCc2ccccc2)C1`: the z-score was -0.178.

Take `CC(C)=CCNc1cc(C(=O)NCc2cn3ccccc3n2)cc(S(=O)(=O)NC(C)C)c1`: the z-score is -0.764.

Consider `O=C(Nc1ccccc1Cl)N[C@H]1C[C@H]2C(=O)N[C@H](Cc3ccc(O)cc3)C(=O)N2C1`, for which the z-score was -0.509.

`COC(=O)c1c(NC(=O)C2CCOC2)c2cc(NC(C)CO)cnc2n1CCCc1ccccc1` (stereo not given) returned a z-score of 1.02.

Compound `COC(=O)c1c(NC(C)=O)c2cc(NC3CCOCC3)cnc2n1CCc1ccc(OC)cc1` gave a z-score of 0.565.

As to `Cc1ccc(C(=O)N[C@H]2C[C@H]3C(=O)N[C@@H](Cc4ccc(O)cc4)C(=O)N3C2)cc1F`, the z-score is -0.468.

Turning to `CC(C)N1CC(OCc2ccc(F)cc2)CN(C(=O)c2ccc(C#CC(C)(C)O)o2)CC1=O` (stereo not given), the z-score is -0.177.

`O=C1N[C@@H](Cc2c[nH]c3ccccc23)C(=O)N2C[C@@H](NCc3ccccc3Cl)C[C@@H]12` registered a z-score of 0.134.

Regarding `O=C(NCCn1ccnc1)c1cc(NCC2CC=CCC2)cc(S(=O)(=O)N2CCCC2)c1` (stereo not given), the z-score was -0.234.

Turning to `CCc1nc(Cn2c3c(cc(-c4ccccc4C)c2=O)CN(Cc2ccc(O)c(Cl)c2)CC3)no1`, the z-score is -0.271.

In the case of `CCCCNC(=O)[C@@H]1C[C@H](CN2CCOCC2)CN(Cc2ccc(O)cc2)C1`, the z-score is -0.315.

`O=C1N[C@H](CO)C(=O)N2CCN(C(=O)c3ccc(F)cc3)C[C@H]12`: the z-score was -0.948.

Compound `CN(Cc1nc(-c2ccccc2)cs1)C1CCc2c(c(C(=O)N3CCSCC3)nn2C)C1` (stereo not given) gave a z-score of 0.0851.

With `COc1cc(/C=C/CN2CC(=O)N(C(C)C)CC(OCc3noc(C)n3)C2)ccc1O` (stereo not given), the z-score is -0.562.

For `CCC(C)C(=O)Nc1c(C(=O)OC)n(CC2CCCO2)c2ncc(NC3CCSC3)cc12` (stereo not given), the z-score turned out to be 1.01.

In the case of `CN1C(=O)N(Cc2ccccc2)C2(CCN(Cc3nc4ccccc4n3C)CC2)C1=O`, the z-score was -0.298.

Compound `Cc1ccc(-c2cc(C(=O)N3CCC[C@H]3CO)cc(S(=O)(=O)N3CCOCC3)c2)s1` registered a z-score of 1.18.

In the case of `Cc1ccc(-c2cc(C(=O)N(C)CCc3cnn(C)c3)cc(S(=O)(=O)N3CCOCC3)c2)s1`, the z-score was -0.0313.

On to `COC(=O)c1c(NC(=O)c2ccoc2)c2cc(NC3CCSCC3)cnc2n1CC(C)C`, for which the z-score was -0.31.

For the compound `CC(C)CN1CC(OCc2cccc(F)c2)CN(C(=O)Cn2cnc3ccccc3c2=O)CC1=O` (stereo not given), the z-score came to 0.00727.

`O=C(c1nn(Cc2ccncc2)c2c1CN(Cc1ccsc1)CC2)N1CCCC1` came in with a z-score of 0.631.

Take `CN(Cc1cscn1)C(=O)c1nn(CC2CC2)c2c1CN(C(=O)Cn1cnc3ccccc31)CC2`: the z-score was -0.0924.

For the origin of these results see PubChem BioAssay.
